Sm TGR block: blocks Schistosoma mansoni thioredoxin glutathione reductase. purified TGR, DTNB reduction, TNB absorbance 405 nm. Q962Y6. AID 485364. Potency, µM (highest dose often 114 µM), hits mostly inhibitors. 360,000 compounds, 3% hits; further: nearly all actives have a fitted effect of over 60% in size
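Kinetic colorimetric format: TGR-catalysed, NADPH-driven DTNB reduction monitored via TNB absorbance. Enzyme dispensed at 20 nM; compound exposure 15 min at room temperature before reaction start.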
TbPYK inhibitor: blocks Trypanosoma brucei pyruvate kinase. AID 624173. TbPYK enzyme, Kinase-Glo Plus ATP luminescence, 45 min. Potency, µM (top dose mostly 76.8 µM), most hits filed as inhibitors. 410,000 compounds, 0.12% hits. Q57TT1; further: nearly all actives have a fitted effect of over 50% in size
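Enzyme and substrate buffer are dispensed first and compound is pin-transferred. ADP at 130 uM final then starts the reaction, which runs 45 min at room temperature. Detection reagent is added for 10 min before luminescence is imaged.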
AmpC inh detg: AmpC beta-lactamase inhibition with detergent present; 370,000 compounds, 0.041% hits; Potency, µM (titrated, usually from 114 µM), usual class: inhibitors; AmpC hydrolysis of nitrocefin, absorbance 480 nm, 0.01% Triton; AID 485294; P00811; further: nearly all actives have a fitted effect of over 25% in size
Target sequence (P00811 whole entry, looked up): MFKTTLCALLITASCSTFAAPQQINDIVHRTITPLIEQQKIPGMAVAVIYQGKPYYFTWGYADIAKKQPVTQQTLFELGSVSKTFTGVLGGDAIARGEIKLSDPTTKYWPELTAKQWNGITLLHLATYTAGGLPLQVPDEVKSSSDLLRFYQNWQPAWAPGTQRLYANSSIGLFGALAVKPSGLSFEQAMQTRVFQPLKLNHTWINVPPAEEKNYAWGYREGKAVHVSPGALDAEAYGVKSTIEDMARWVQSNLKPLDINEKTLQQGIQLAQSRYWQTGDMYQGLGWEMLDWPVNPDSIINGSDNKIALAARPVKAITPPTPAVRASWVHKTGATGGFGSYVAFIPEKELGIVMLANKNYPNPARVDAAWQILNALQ
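AmpC (5.3 nM in the dispensed reagent) in 20 mM phosphate pH 7.0 with 0.01% (detergent screen) or 0.0001% Triton X-100 was preincubated with compounds for 15 min at room temperature. Nitrocefin was then added from an 800 uM solution, and hydrolysis was followed at 480 nm.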
RE007 growth inh: less growth of the S. pombe RE007 Vpr strain | 360,000 compounds, 0.21% hits | Potency, µM (highest dose often 92.2 µM), most hits filed as inhibitors | S. pombe RE007 Vpr strain, BacTiter-Glo ATP luminescence, 24 h; active means well fitted falling curve with a large enough effect; inconclusive means small, poorly fitted or top-dose-only effect; inactive means no such curve, though single readings can be large or run the other way; further: nearly all actives have a fitted effect of over 50% in size
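Fission yeast strain RE007, carrying one chromosomally integrated HIV-1 vpr copy, was seeded at OD 0.01 in PMG+AL medium with 23 nL pinned compound. After 24 h at 30 °C and 99% humidity, viability was read by BacTiter-Glo luminescence.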
AmpC inh no detg: blocks E. coli AmpC beta-lactamase in detergent-free assay. P00811. AmpC nitrocefin hydrolysis, absorbance 480 nm, 0.0001% Triton. Potency, µM (highest dose often 57.1 µM), hits mostly inhibitors. 330,000 compounds, 0.52% hits. AID 485341; further: nearly all actives have a fitted effect of over 20% in size
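20 mM phosphate pH 7.0 + 0.01% (detergent screen) or 0.0001% Triton X-100; 5.3 nM AmpC reagent; cpd preinc 15 min RT; nitrocefin (800 uM stock) to start; A480 q20 s × 4 min; Activity was normalised to no-enzyme and no-compound control wells.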
SARS PLpro yeast: blocks SARS-CoV papain-like protease in a yeast assay; S. cerevisiae expressing SARS-CoV PLpro, growth rescue; Potency, µM (series often up to 32.9 µM), usual class: activators; 330,000 compounds, 0.19% hits; AID 485353; calls by dose curve; further: nearly all actives have a fitted effect of over 55% in size
Each line names hits and unclear results; the compound was inactive in the other large screens. Hits are enriched below; roughly 3.3% of the tested compounds scored in any of these assays. Unless noted, the call rests on the fitted dose curve; in most records, active means well fitted curve in the direction sought with a large enough effect; inconclusive means small, poorly fitted or top-dose-only effect, or another doubt; inactive means no such curve, though single readings can be large; an effect the other way counts as inactive or inconclusive.

O=C(/C=C/c1ccco1)NCC1OCCc2ccccc21 (stereo not given)	Sm TGR block 0.501µM, TbPYK inhibitor inconclusive
O=C(COC(=O)C1=COCCO1)Nc1ncc(C(F)(F)F)cc1Cl	Sm TGR block 100µM, AmpC inh detg inconclusive
COc1ccc(-c2nc(CSCC(=O)NCc3ccc4c(c3)OCO4)c(C)o2)cc1OC	Sm TGR block inconclusive, SARS PLpro yeast inconclusive
CCC1CN(C(=O)Nc2ccc(Br)cc2F)c2ccccc2S1 (stereo not given)	none (no result: RE007 growth inh, AmpC inh no detg, SARS PLpro yeast)
CCCNC(=O)C1CC2Cn3c(nc4ccccc43)C2N1C (stereo not given)	Sm TGR block 40µM
Clc1ccc(C2Nc3cccc4cccc(c34)N2)cc1Cl	Sm TGR block 14µM, AmpC inh detg inconclusive
CCOC(=O)c1[nH]c2c(c1Cc1ccccc1OC)C(=O)CC(c1ccc(OCC)cc1)C2 (stereo not given)	none (no result: RE007 growth inh, AmpC inh no detg, SARS PLpro yeast)
CCCNC(=O)COC(=O)/C=C/c1ccc(C)o1	Sm TGR block 40µM, AmpC inh detg inconclusive
O=C(/C=C/c1ccco1)NCc1ccc2c(c1)OCO2	Sm TGR block 14.1µM
Cn1nc(C(C)(C)C)cc1C(=O)O	none
CCc1ccccc1Nc1nc2ccccc2n2cnnc12	none (no result: RE007 growth inh, AmpC inh no detg, SARS PLpro yeast)
NC(=O)C1CCN(C2=C(NS(=O)(=O)c3ccc(Cl)cc3)C(=O)c3ccccc3C2=O)CC1	Sm TGR block 11µM
CN(C)/C=C1/C=C(C=O)OC1=O	none
CCOC(=O)CSc1nc2ccccc2n2cnnc12	Sm TGR block 50µM
O=[N+]([O-])c1ccc(Cl)c(C2Nc3cccc4cccc(c34)N2)c1	none
COc1ccc(-c2ccc(=O)n(CC(=O)NCCc3ccccc3)n2)cc1	none (no result: RE007 growth inh, AmpC inh no detg, SARS PLpro yeast)
O=C(/C=C/c1ccco1)Nc1ccc2c(c1)OCO2	Sm TGR block 14.1µM
O=C(c1ccco1)N1CCN(C(=O)C2Cc3ccccc3CN2S(=O)(=O)c2ccc(F)cc2)CC1 (stereo not given)	Sm TGR block 50.1µM
C=CCSc1nc2sc(C)c(C)c2c(=O)n1CC=C	Sm TGR block 16µM
Cc1ccc(/C=C/C(=O)OCC(=O)NCCN2C(=O)CSC2=O)cc1	none
CCOC(=O)C(NC(=O)c1ccc(F)cc1)(Nc1sc2c(c1C(N)=O)CCC2)C(F)(F)F (stereo not given)	Sm TGR block inconclusive
Cc1ccc2c(C(=O)CN3CCOCC3)c(C)[nH]c2c1	Sm TGR block inconclusive
CC(=O)OCCOc1nc(NC(C)C)nc(NC(C)C)n1	none
CCOc1cccc(CNc2ccc(O)cc2)c1OCc1ccc(Cl)cc1	Sm TGR block 32µM
N#CC1(NC(=O)COC(=O)c2ccccc2[N+](=O)[O-])CCCCC1	none
O=C(/C=C/c1ccco1)N1CCN(c2ccccc2)CC1	Sm TGR block 11.2µM, AmpC inh detg inconclusive
Cc1ccc(-c2ccc(CCC(=O)O)n2Cc2ccco2)cc1	Sm TGR block 35µM
CCN(Cc1ccccc1)C(=O)c1ccc(CS(=O)c2ccccc2C)o1 (stereo not given)	Sm TGR block 14.1µM
COc1ccc(-c2cn3nc(N4CCCC(C(=O)Nc5cccc(OC)c5)C4)sc3n2)cc1 (stereo not given)	none (no result: RE007 growth inh, AmpC inh no detg, SARS PLpro yeast)
CCC(=O)N1CCN(c2nc3c(C)cccc3s2)CC1	none (no result: RE007 growth inh, AmpC inh no detg, SARS PLpro yeast)
COc1ccc(CCn2c3c(c(=O)[nH]c2=O)C(NC(=O)c2ccccc2)(C(F)(F)F)C(=O)N3)cc1OC (stereo not given)	none (no result: RE007 growth inh, AmpC inh no detg, SARS PLpro yeast)
CS(=O)(=O)c1ccc(C(=O)Nc2nc(-c3ccco3)c(-c3ccco3)s2)cc1	Sm TGR block 3.5µM, TbPYK inhibitor inconclusive
CCc1ccc(OCC(=O)Nc2ncn[nH]2)c(Br)c1	none (no result: RE007 growth inh, AmpC inh no detg, SARS PLpro yeast)
CC(NC(=S)Nc1ccc([N+](=O)[O-])cc1)c1ccncc1 (stereo not given)	Sm TGR block 45µM
CCN(CC)C(NC(=O)c1ccccc1)C(=O)c1ccccc1 (stereo not given)	Sm TGR block 79µM
Cc1ccc2c(C(=O)CN3CC(C)CC(C)C3)c(C)[nH]c2c1 (stereo not given)	Sm TGR block 14µM (no result: TbPYK inhibitor, RE007 growth inh)
CCOC(=O)Cn1c(=O)oc2cc(S(=O)(=O)N3CCN(c4cc(C)ccc4C)CC3)ccc21	none (no result: RE007 growth inh, AmpC inh no detg, SARS PLpro yeast)
Cc1nn2c(=O)cc(COc3ccc(/C=C(\C#N)C(=O)Nc4ccccc4)cc3Cl)nc2s1	none (no result: RE007 growth inh, AmpC inh no detg, SARS PLpro yeast)
CCSc1nc(-c2cccc(Cl)c2)nc2c1Cc1c(CO)cnc(C)c1O2	none (no result: RE007 growth inh, AmpC inh no detg, SARS PLpro yeast)
CC(C)Cc1cc(-c2ccco2)c(C#N)c(N)n1	Sm TGR block 35.5µM
Cc1ccc(NC(=O)c2ccc(=O)n(CC(=O)Nc3cc(C)cc(C)c3)n2)cc1	none (no result: RE007 growth inh, AmpC inh no detg, SARS PLpro yeast)
O=C(O)CCc1ccc(-c2ccc(F)cc2)n1CCC(=O)O	Sm TGR block 14µM
CC1CCCN(CCCNC(=O)Cn2ncc3c([nH]c4ccccc43)c2=O)C1 (stereo not given)	none (no result: RE007 growth inh, AmpC inh no detg, SARS PLpro yeast)
CCN(CC)C(=O)c1sc2nc(-c3cccs3)cc(-c3cccs3)c2c1N	Sm TGR block 89µM
CCOc1ccc(S(=O)(=O)NCCC(=O)NCCc2ccc(C(C)C)cc2)cc1	AmpC inh detg inconclusive
O=[N+]([O-])c1cc(C=Nc2cccc3c(O)cccc23)ccc1Cl	Sm TGR block 40µM (no result: TbPYK inhibitor, RE007 growth inh)
CC(=O)c1c(C)oc2ccc(N(C(=O)Oc3ccccc3)S(=O)(=O)c3ccc(Cl)cc3)cc12	none (no result: RE007 growth inh, AmpC inh no detg, SARS PLpro yeast)
COc1ccc(C(=O)COC(=O)CCN2C(=O)C3C4C=CC(C5CC45)C3C2=O)cc1 (stereo not given)	Sm TGR block 25µM
O=C(O)C1Cc2ccccc2CN1C(=O)c1ccco1 (stereo not given)	Sm TGR block inconclusive

Screening results deposited in PubChem by National Center for Advancing Translational Sciences (NCATS).
